A selection: hits, their analogues and other compounds. The true share with any hit is near 6%.
Tau FP inhib: inhibitors of human tau fibril formation. P10636. K18 P301L tau heparin fibrillization, Alexa594 FP, 6 h. Potency, µM (top dose mostly 57.7 µM), actives largely listed as inhibitors. actives 0.39% (n = 280,000). AID 1468; note: nearly all actives have a fitted effect of over 55% in size
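Quantitative HTS format: compounds meet 15 uM recombinant K18 P301L tau and Alexa 594-tau tracer in 100 mM sodium acetate pH 7; 20 uM heparin triggers fibrillization at 37 C over 6 hr; FP gives the signal.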
Tau fluor cs: counter-screen for tau fibril formation inhibitors. tau K18 P301L Alexa594 fluorescence, heparin fibrillization. Potency, µM (doses to about 57.7 µM). actives 0.93% (n = 280,000); note: nearly all actives have a fitted effect of over 55% in size
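Human K18 P301L tau (15 uM unlabeled plus 0.24 uM Alexa 594-labeled, final) in 100 mM sodium acetate pH 7 was mixed with compound and 20 uM heparin and incubated 6 hr at 37 C.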
VDR inh: vitamin D3 receptor (human) inhibition. P11473. VDR-SRC2-3 peptide fluorescence polarization, 2 h. Potency, µM, actives largely listed as inhibitors. actives 0.93% (n = 400,000). AID 504847
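The screen uses fluorescence polarization to detect compounds that interfere with recruitment of the SRC2-3 coactivator peptide to VDR; plates are read after 2 h at room temperature.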
Tau fibril ThT: tau fibrillization inhibition (ThT binding) | P10636 | actives 2.1% (n = 270,000) | recombinant tau K18 P301L, heparin-induced fibrillization, ThT fluorescence | Potency, µM (series often up to 57.4 µM), hits mostly inhibitors; note: nearly all actives have a fitted effect of over 55% in size
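ThT emission at 510 nm, taken 1 hr after adding 30 uM dye, quantifies aggregates formed when 20 uM heparin acts on human tau K18 P301L for 6 hr at 37 C.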
Sfp inh: Sfp phosphopantetheinyl transferase inhibition; Q9F4F7; Biochemical Sfp PPTase activity, qHTS; Potency, µM, most hits filed as inhibitors; actives 3.5% (n = 310,000); AID 1490;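 note: the enzyme is Sfp with the accession as filed and its product quenches rhodamine fluorescence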
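Reaction rates are the 30-min fluorescence difference (ex 525, em 598 nm) in wells containing 15 nM Sfp, 5 uM rhodamine-CoA and 12.5 uM BHQ-2-YbbR at pH 7.6 with 10 mM MgCl2.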
PLK1 PBD block: blocks phosphopeptide binding to human PLK1 polo-box domain. Potency, µM, hits mostly inhibitors. P53350. Plk1 PBD binding of FITC phosphopeptide, fluorescence polarization. actives 2.8% (n = 360,000); note: series mostly up to about 57 µM; nearly all actives have a fitted effect of over 65% in size
Target sequence (P53350 whole entry, looked up, the tested form may be a part): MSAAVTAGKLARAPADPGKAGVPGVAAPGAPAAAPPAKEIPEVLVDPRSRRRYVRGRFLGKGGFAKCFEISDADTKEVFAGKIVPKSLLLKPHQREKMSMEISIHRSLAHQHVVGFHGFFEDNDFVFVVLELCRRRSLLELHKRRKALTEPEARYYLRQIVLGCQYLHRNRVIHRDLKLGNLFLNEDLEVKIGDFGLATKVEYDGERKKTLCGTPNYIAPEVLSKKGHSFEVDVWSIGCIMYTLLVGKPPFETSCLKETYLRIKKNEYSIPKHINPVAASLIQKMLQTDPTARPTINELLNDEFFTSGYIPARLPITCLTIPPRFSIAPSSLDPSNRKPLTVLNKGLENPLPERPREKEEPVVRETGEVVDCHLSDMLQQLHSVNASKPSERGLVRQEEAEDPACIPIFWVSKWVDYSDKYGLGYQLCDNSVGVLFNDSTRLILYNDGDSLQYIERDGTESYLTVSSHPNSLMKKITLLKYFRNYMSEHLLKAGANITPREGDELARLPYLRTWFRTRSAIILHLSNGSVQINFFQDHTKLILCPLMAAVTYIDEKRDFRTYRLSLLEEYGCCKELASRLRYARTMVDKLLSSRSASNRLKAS
Hits are given with their value; ! = not active in a repeat; [ ] = dose if it differs, or a comment. Calls come from the whole dose curve; as a rule, active = well fitted curve in the direction sought with a large enough effect; inconclusive = small, poorly fitted or top-dose-only effect, or another doubt; inactive = no such curve, though single readings can be large; an effect the other way counts as inactive or inconclusive.

For Cc1nn(C)c(C(=O)Sc2ccccc2)c1[N+](=O)[O-] the results were Tau FP inhib inactive, Tau fluor cs inactive, VDR inh inactive, Tau fibril ThT inconclusive, Sfp inh inactive and PLK1 PBD block inconclusive.
For O=C(Nc1ccc(F)cc1F)c1noc2c1CCc1ccccc1-2 the results were Tau FP inhib inactive, Tau fluor cs inactive, VDR inh inactive and Tau fibril ThT inactive.
`COCOc1ccc(OC)cc1C(=O)/C=C/c1ccc(OC)c(Br)c1` gave Tau FP inhib inconclusive, Tau fluor cs inactive, VDR inh 40µM, Tau fibril ThT inconclusive and Sfp inh inactive.
Screening CCCCOn1c(C)c(C(C)=O)c2c3no[n+]([O-])c3ccc21 returned Tau FP inhib inactive, Tau fluor cs inactive, VDR inh inactive, Tau fibril ThT inactive, Sfp inh inactive and PLK1 PBD block inactive.
COc1ccc(CCNC(=O)Nc2nc(C(N)COCc3ccccc3)cs2)cc1OC (stereo not drawn) was read as PLK1 PBD block inactive.
Screening COc1ccccc1-c1ccc2ncnc(NCCN3CCOCC3)c2c1 returned VDR inh inconclusive and Sfp inh inactive.
`CCOc1ccc2nc(NC(=O)Nc3ccccc3)sc2c1` gave Tau FP inhib inactive, Tau fluor cs inconclusive, VDR inh inactive, Tau fibril ThT inconclusive, Sfp inh inactive and PLK1 PBD block inactive.
`N#Cc1c(-c2ccccc2)[nH]c(=S)[nH]c1=O` gave Tau FP inhib inactive, Tau fluor cs inactive, VDR inh inactive, Tau fibril ThT inactive, Sfp inh 50µM and PLK1 PBD block inactive.
`COc1ccccc1C(O)c1ncc(-c2cccc3ccccc23)[nH]1` (stereo not drawn) gave PLK1 PBD block inactive.
`Cc1nn(C)cc1CN(C)C(=O)c1cc2nc(-c3ccco3)cc(C(F)(F)F)n2n1` gave Tau FP inhib inactive, Tau fluor cs inactive, VDR inh inactive, Tau fibril ThT inactive, Sfp inh 35µM and PLK1 PBD block inactive.
Cc1ccc(OCCCC(=O)Nc2sc3c(c2C(N)=O)CCCC3)cc1 was read as Tau FP inhib inactive, Tau fluor cs inconclusive, VDR inh inconclusive and Tau fibril ThT inconclusive.
`COc1cc(OC)c(NS(=O)(=O)c2cc3c(cc2C)NC(=O)CO3)cc1Cl` gave Tau FP inhib inactive, Tau fluor cs inactive, VDR inh inactive and Tau fibril ThT inactive.
`O=C(CC1(O)C(=O)Nc2ccc(Br)cc21)c1ccccc1` (stereo not drawn) gave PLK1 PBD block inactive.
`C=CCN1CCN(C(c2cc(OC)ccc2OC)c2nnnn2CC2CCCO2)CC1` (stereo not drawn) gave Tau FP inhib inactive, Tau fluor cs inactive, VDR inh inactive, Tau fibril ThT inactive, Sfp inh inactive and PLK1 PBD block 29.9µM.
`COc1ccccc1C(=O)NN1C(=O)/C(=C/c2cccn2C)SC1=S` gave Tau FP inhib inactive, Tau fluor cs inconclusive, Tau fibril ThT inconclusive and Sfp inh inactive.
COc1cccc(/C=C2\N=C(C3CCCCC3)OC2=O)c1OC was read as Tau FP inhib inactive, Tau fluor cs inactive, VDR inh 32µM, Tau fibril ThT inconclusive, Sfp inh inactive and PLK1 PBD block inactive.
For Cn1c(=O)c2[nH]c(Cc3cccc4ccccc34)nc2n(C)c1=O the results were VDR inh inactive and PLK1 PBD block inactive.
CC(=O)Nc1ccc(N2CCN(C(=O)c3cccs3)CC2)cc1 was read as Tau FP inhib inactive, Tau fluor cs inactive, VDR inh inactive, Tau fibril ThT inactive, Sfp inh inactive and PLK1 PBD block inactive.
`CCCCOC(=O)C(C)Nc1n[nH]c(=S)[nH]c1=O` (stereo not drawn) gave Tau FP inhib inactive, Tau fluor cs inactive, VDR inh inactive, Tau fibril ThT inactive, Sfp inh 50µM and PLK1 PBD block 27µM.
O=C1c2ccccc2C(=O)N1CCCCCCc1ccccc1 was read as VDR inh inactive and PLK1 PBD block inactive.
COc1ccc(NS(=O)(=O)c2c(C(=O)N3CCCCCC3)c(C)n(C)c2C)cc1OC was read as VDR inh inactive, Sfp inh inactive and PLK1 PBD block inconclusive.
Screening CC1=CC(C)(C)NC(=S)N1c1ccccc1C returned Tau FP inhib inactive, Tau fluor cs inactive, VDR inh inactive, Tau fibril ThT inactive, Sfp inh inactive and PLK1 PBD block inactive.
For Cc1csc(NC(=O)CSc2nc3[nH]c(=O)cc(O)c3s2)n1 the results were VDR inh inactive and PLK1 PBD block inactive.
For C[C@]12C[C@@](C)(C=C1/C=C/c1ccccc1)C(=O)C[C@H]2c1ccccc1 the results were Tau FP inhib inactive, Tau fluor cs inactive, VDR inh inactive, Tau fibril ThT inactive and Sfp inh inactive.
Cc1cccc(C(=O)N=c2c(C#N)cc3c(=O)n4cccc(C)c4nc3n2Cc2ccco2)c1 was read as Tau FP inhib inactive, Tau fluor cs inactive, VDR inh inactive, Tau fibril ThT inconclusive, Sfp inh 28.2µM and PLK1 PBD block inactive.
For CCOc1ccc(NS(=O)(=O)c2ccc3[nH]c4c(c3c2)CCCC4)cc1 the results were Tau FP inhib inactive, Tau fluor cs 13µM[quencher], VDR inh inactive and Tau fibril ThT inactive.
`Cc1ccc(CCNC(=O)C(NS(=O)(=O)c2ccc3c(c2)oc(=O)n3C)C(C)C)cc1` (stereo not drawn) gave Tau FP inhib inactive, Tau fluor cs inactive, VDR inh inactive and Tau fibril ThT inactive.
CC(=O)N1CCN(c2ccc(NCc3ccc(-c4ccc(Br)cc4)o3)cc2)CC1 was read as VDR inh 79µM.
`COc1ccc(Cn2c(=S)[nH]c3cc(OC)c(OC)cc3c2=O)cc1` gave Tau FP inhib inactive, Tau fluor cs inactive, VDR inh inactive, Tau fibril ThT inactive, Sfp inh inactive and PLK1 PBD block inactive.
Screening O=C(CCC(=O)c1ccc(F)cc1)Nc1ccccc1Cl returned Tau FP inhib inactive, Tau fluor cs inactive, VDR inh inactive, Tau fibril ThT inactive, Sfp inh inactive and PLK1 PBD block 26.7µM.
Screening CCOC(=O)c1sc(NC(=O)Nc2ccc(Cl)cc2)cc1C returned Tau FP inhib inconclusive, Tau fluor cs 3.2µM[quencher], VDR inh inactive, Tau fibril ThT inactive, Sfp inh inactive and PLK1 PBD block inactive.
COc1cccc(C(=O)NC(=S)Nc2ccc(Cl)cc2C(=O)O)c1 was read as Tau FP inhib inactive, Tau fluor cs inactive, VDR inh inactive, Tau fibril ThT inactive, Sfp inh 50µM and PLK1 PBD block inconclusive.
`CC1=CC(C)(C)Nc2ccc(OC(=O)CN3C(=O)c4cccc5cccc(c45)C3=O)cc21` gave Tau FP inhib inconclusive, Tau fluor cs inconclusive, VDR inh inconclusive, Tau fibril ThT 12.6µM, Sfp inh 39.8µM and PLK1 PBD block inconclusive.

Assay outcomes: PubChem, National Center for Advancing Translational Sciences (NCATS)
